The results in this text go back to ChEMBL document CHEMBL1961873, “Compounds: GSK PKIS; Assays: Nanosyn kinase panel” (2012).

A word on the inhibition: it is the relative decrease from the control value, in per cent.

For assay [1], the target named is Tyrosine-protein kinase SYK (Homo sapiens) (UniProt P43405). The conditions noted are these: at 1 µM.
Assay [2] deals with T1, Tyrosine-protein kinase Tec (Homo sapiens) (UniProt P42680).
T1 sequence (whole entry): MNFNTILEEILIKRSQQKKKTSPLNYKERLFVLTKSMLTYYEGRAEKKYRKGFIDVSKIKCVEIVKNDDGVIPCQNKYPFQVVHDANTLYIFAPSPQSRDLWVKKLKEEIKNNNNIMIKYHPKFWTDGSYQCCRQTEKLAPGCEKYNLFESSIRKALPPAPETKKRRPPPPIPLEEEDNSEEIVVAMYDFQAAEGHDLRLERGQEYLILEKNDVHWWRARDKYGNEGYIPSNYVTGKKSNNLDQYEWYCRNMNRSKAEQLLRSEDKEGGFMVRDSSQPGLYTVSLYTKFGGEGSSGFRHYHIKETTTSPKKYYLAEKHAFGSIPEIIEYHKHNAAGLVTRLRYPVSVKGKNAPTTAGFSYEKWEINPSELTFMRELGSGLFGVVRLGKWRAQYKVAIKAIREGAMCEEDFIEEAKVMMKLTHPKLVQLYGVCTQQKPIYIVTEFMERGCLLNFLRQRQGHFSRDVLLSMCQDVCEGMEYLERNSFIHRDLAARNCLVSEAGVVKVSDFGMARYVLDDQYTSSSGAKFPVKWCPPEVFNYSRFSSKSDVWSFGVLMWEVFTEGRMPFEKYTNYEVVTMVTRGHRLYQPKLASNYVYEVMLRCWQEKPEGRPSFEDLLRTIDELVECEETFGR
To be noted: at 0.1 µM.

Assay [3] concerns the target T1, Tyrosine-protein kinase Tec (Homo sapiens). The conditions noted are these: at 1 µM.
Assay [4] deals with Angiopoietin-1 receptor (Homo sapiens) (UniProt Q02763). To be noted: at 0.1 µM.
Assay [5] has the same target. To be noted: at 1 µM.
The target in assay [6] is T2, Non-receptor tyrosine-protein kinase TNK1 (Homo sapiens) (UniProt Q13470).
T2 sequence (whole entry): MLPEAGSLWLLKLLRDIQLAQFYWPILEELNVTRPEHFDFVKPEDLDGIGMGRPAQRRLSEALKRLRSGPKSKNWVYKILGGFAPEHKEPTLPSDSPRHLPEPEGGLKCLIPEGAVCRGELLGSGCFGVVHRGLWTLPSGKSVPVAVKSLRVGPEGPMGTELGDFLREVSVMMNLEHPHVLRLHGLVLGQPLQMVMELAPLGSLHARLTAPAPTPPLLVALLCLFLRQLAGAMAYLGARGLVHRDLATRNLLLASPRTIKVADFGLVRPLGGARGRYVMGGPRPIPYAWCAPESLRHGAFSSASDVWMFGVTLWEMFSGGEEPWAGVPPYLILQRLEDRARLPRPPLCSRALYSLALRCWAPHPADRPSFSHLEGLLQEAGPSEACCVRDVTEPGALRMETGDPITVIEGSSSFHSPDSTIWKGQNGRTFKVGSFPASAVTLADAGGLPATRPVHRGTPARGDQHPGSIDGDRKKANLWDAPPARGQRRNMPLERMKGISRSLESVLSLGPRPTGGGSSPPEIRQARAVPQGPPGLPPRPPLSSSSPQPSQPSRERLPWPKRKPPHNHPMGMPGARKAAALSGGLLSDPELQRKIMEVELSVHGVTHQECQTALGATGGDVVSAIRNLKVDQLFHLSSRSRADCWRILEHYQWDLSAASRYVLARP
To be noted: at 0.1 µM.

Assay [7] addresses T2, Non-receptor tyrosine-protein kinase TNK1 (Homo sapiens). The conditions noted are these: at 1 µM.
The target in assay [8] is Activated CDC42 kinase 1 (Homo sapiens) (UniProt Q07912). To be noted: at 0.1 µM.
For assay [9] the target is unchanged. The conditions noted are these: at 1 µM.
The target of assay [10] is High affinity nerve growth factor receptor (Homo sapiens) (UniProt P04629). To be noted: at 0.1 µM.
The target is the same in assay [11]. The conditions noted are these: at 1 µM.
For assay [12], the target named is BDNF/NT-3 growth factors receptor (Homo sapiens) (UniProt Q16620). The conditions noted are these: at 0.1 µM.
Assay [13] has the same target. To be noted: at 1 µM.
The target of assay [14] is NT-3 growth factor receptor (Homo sapiens) (UniProt Q16288). To be noted: at 0.1 µM.
Assay [15] has the same target. The conditions noted are these: at 1 µM.
For assay [16], the target named is T3, Tyrosine-protein kinase TXK (Homo sapiens) (UniProt P42681).
T3 sequence (whole entry): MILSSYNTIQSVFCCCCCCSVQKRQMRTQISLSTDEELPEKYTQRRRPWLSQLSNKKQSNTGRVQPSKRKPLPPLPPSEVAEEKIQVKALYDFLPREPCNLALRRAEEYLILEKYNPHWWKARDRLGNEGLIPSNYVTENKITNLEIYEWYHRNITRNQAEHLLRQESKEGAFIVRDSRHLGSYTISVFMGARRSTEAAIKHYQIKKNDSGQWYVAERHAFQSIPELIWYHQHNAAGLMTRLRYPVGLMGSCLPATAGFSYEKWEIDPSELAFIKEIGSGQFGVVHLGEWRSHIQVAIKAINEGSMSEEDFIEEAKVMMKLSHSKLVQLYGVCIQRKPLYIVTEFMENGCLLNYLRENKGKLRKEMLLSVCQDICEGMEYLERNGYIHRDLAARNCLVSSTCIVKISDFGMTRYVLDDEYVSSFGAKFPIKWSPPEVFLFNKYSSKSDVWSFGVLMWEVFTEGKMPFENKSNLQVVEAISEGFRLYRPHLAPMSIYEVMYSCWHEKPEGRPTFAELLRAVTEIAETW
The conditions noted are these: at 0.1 µM.

Assay [17] addresses T3, Tyrosine-protein kinase TXK (Homo sapiens). The conditions noted are these: at 1 µM.
Assay [18] concerns the target Non-receptor tyrosine-protein kinase TYK2 (Homo sapiens) (UniProt P29597). The conditions noted are these: at 0.1 µM.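 Also: each value is a mean of the inhibition readings.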
The target in assay [19] is T4, Dual specificity protein kinase TTK (Homo sapiens) (UniProt P33981).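 Also: reported figures are mean TTK inhibition at 1 µM.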
T4 sequence (whole entry): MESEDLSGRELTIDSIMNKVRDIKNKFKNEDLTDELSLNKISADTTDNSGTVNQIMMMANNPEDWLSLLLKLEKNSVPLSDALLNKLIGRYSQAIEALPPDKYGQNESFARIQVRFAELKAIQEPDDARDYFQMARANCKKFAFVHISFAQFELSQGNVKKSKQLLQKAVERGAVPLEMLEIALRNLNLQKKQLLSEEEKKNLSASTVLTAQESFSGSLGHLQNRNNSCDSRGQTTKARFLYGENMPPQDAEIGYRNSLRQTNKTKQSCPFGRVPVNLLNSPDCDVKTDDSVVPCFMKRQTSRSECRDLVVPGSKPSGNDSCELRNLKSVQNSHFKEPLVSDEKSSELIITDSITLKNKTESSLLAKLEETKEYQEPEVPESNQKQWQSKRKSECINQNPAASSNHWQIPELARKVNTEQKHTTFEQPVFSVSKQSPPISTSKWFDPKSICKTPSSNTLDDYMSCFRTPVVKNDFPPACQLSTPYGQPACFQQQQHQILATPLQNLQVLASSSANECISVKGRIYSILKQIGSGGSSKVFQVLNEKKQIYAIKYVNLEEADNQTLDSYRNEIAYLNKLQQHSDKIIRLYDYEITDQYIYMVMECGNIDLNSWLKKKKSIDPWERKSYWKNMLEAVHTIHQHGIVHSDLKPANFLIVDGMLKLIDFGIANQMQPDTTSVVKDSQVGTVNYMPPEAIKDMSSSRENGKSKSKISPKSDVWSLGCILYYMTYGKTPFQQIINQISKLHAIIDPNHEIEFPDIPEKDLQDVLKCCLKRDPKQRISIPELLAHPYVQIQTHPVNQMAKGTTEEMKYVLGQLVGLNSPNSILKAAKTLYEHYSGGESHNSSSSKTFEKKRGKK
The conditions noted are these: at 1 µM.

For assay [20], the target named is T5, Aurora kinase A (Homo sapiens) (UniProt O14965).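 Also: each reported value is a mean percent inhibition of Aurora-A.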
T5 sequence (whole entry): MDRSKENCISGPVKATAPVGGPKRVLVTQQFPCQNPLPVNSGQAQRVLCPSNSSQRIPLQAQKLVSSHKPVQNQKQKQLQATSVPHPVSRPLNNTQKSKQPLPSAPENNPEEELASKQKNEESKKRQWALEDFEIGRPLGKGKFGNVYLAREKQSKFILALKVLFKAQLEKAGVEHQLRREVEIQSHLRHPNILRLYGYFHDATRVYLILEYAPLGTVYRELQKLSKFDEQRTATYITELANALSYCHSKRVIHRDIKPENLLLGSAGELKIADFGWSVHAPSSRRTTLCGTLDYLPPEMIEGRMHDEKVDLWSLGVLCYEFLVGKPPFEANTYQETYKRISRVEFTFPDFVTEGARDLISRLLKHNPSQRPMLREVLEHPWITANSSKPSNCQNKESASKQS
The conditions noted are these: at 0.1 µM.

Sequence of High affinity nerve growth factor receptor (Homo sapiens) (P04629 33-796 limits assumed): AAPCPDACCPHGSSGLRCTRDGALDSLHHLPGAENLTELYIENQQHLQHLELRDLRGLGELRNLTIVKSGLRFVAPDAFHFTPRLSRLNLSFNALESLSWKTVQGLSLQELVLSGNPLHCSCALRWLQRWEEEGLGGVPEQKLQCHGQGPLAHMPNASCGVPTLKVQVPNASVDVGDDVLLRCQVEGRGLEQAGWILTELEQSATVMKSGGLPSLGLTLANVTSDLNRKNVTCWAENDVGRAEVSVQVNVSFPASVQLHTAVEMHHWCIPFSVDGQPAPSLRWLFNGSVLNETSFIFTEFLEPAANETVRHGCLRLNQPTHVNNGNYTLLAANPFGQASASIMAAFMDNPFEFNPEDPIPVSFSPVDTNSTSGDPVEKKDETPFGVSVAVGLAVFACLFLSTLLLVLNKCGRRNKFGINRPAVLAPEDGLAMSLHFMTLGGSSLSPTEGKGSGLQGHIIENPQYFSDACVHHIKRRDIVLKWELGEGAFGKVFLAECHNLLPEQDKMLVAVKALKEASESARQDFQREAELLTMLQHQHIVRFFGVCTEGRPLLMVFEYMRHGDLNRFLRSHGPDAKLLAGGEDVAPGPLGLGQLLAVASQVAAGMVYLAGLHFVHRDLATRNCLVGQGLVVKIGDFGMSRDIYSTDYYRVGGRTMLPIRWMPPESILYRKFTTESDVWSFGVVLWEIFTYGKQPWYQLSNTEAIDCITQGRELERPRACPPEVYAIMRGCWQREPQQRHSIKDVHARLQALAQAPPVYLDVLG
Sequence of NT-3 growth factor receptor (Homo sapiens) (Q16288 32-839 limits assumed): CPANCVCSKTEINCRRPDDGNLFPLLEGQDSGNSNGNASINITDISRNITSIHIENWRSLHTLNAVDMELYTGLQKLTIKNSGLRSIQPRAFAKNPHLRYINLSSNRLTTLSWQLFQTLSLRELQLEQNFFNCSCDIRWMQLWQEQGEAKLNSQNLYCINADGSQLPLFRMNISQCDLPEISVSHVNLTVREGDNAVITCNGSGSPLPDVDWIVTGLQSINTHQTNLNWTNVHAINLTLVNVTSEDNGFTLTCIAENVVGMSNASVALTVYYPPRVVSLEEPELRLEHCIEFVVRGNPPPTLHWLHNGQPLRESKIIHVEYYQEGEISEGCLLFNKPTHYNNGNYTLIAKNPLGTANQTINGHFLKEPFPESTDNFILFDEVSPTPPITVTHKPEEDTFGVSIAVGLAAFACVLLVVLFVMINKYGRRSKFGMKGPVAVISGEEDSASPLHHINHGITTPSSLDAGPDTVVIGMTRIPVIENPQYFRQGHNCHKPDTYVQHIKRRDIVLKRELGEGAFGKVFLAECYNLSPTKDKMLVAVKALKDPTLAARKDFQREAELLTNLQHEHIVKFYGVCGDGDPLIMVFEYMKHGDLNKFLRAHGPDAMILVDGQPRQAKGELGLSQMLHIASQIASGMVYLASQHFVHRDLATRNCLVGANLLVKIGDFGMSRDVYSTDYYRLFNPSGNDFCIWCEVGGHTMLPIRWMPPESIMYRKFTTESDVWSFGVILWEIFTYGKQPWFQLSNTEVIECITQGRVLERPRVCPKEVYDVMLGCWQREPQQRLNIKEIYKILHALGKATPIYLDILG
Sequence of Activated CDC42 kinase 1 (Homo sapiens) (Q07912 whole entry, looked up): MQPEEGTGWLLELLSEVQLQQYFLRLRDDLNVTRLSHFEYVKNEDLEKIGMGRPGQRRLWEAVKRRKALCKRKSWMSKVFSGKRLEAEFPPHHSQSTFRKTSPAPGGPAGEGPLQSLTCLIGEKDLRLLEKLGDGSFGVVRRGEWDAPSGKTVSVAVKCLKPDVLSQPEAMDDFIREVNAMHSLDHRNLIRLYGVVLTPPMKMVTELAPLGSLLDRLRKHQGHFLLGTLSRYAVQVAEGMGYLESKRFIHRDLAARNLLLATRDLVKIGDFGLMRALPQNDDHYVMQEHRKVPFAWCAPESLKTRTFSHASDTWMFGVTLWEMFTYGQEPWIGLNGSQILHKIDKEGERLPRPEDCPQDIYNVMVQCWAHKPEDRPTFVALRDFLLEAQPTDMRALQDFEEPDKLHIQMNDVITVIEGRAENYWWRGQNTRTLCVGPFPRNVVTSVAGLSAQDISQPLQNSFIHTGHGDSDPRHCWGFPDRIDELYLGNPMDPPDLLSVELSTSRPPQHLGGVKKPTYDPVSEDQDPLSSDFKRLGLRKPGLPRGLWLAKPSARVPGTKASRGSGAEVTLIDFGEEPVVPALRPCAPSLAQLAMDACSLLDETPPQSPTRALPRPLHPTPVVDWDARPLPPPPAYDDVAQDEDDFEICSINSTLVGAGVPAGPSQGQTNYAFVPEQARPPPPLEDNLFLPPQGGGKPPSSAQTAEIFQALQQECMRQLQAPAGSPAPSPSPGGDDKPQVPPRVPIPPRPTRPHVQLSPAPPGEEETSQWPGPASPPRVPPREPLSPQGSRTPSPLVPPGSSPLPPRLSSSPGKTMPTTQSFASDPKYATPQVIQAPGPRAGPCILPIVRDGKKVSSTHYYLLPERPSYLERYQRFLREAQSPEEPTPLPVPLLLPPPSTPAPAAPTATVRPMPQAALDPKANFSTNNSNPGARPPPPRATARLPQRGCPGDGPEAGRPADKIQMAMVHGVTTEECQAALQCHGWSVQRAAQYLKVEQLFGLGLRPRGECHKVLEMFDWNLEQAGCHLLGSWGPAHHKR
Sequence of BDNF/NT-3 growth factors receptor (Homo sapiens) (Q16620 32-822 limits assumed): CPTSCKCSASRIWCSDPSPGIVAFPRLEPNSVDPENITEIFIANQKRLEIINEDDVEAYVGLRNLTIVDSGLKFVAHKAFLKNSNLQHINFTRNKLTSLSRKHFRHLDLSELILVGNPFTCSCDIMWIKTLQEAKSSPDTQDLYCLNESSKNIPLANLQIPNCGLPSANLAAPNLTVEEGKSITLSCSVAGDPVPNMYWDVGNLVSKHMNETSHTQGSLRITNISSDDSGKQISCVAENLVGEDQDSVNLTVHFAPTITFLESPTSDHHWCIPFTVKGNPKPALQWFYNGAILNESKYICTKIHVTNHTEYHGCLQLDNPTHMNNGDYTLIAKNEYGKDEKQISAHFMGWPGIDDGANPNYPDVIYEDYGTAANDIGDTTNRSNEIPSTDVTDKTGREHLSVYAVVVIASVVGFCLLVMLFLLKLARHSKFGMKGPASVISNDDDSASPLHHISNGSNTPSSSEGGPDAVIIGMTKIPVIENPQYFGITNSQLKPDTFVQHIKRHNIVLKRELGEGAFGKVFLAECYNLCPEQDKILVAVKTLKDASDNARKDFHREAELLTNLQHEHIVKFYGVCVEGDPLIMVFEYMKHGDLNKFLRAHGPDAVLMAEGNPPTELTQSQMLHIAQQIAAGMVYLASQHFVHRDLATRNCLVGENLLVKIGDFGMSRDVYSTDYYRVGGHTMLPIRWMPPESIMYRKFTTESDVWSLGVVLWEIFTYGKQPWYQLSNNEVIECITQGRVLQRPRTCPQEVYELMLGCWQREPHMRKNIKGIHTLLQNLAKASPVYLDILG
Sequence of Non-receptor tyrosine-protein kinase TYK2 (Homo sapiens) (P29597 whole entry): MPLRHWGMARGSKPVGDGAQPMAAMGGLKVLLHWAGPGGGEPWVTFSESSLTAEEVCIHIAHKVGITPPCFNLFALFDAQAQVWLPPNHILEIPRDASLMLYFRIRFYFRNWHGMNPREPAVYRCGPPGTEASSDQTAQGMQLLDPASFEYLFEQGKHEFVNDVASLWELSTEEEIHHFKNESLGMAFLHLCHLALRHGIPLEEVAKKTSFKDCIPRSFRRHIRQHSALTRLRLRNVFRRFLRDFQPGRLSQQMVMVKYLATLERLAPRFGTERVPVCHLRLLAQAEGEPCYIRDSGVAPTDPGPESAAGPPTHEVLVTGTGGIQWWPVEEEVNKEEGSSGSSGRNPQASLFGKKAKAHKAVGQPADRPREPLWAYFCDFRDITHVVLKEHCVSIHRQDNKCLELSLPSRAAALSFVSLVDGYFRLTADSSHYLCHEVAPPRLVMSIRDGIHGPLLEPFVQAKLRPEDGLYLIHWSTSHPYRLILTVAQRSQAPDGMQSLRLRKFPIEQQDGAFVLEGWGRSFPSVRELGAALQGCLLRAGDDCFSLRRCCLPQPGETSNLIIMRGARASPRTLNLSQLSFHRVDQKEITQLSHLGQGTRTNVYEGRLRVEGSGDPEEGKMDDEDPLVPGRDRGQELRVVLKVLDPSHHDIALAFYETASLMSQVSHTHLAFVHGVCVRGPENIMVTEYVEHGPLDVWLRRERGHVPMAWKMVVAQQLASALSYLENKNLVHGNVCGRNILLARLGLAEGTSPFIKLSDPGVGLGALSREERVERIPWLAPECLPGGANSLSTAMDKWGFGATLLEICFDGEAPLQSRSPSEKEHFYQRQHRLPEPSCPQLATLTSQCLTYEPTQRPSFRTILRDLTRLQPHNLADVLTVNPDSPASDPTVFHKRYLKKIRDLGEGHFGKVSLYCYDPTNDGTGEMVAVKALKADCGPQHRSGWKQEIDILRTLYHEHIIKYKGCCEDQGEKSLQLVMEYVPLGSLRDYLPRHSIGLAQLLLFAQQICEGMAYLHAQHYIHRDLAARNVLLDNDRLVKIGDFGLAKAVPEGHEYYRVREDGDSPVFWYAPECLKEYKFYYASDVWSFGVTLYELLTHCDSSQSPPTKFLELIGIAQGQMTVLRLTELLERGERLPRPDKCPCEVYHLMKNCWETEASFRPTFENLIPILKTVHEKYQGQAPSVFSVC

Regarding `Fc1ccc(-c2c(-c3ccncc3)nc3n2CCS3)cc1`, the inhibition in [1] is 1.49%; in assay [2], -1.67%; in assay [3] it was -0.75%; in assay [4], 2.27%; in [5], 4.78%; in assay [6], 0.74%. Also, the inhibition in [7] is 2.59%; in [8], 0.57%; in [9], 1.01%; in assay [10] it was 3.03%; in assay [11] it was -0.43%; in [12] it was 1.79%. The inhibition in [13] is -0.01%; in assay [14] it was 3.54%; in [15] it was 1.8%; in [16], -1.56%; in assay [17], 0.44%; in [18] it was -0.68%. The results for the inhibition in assay [19] and in assay [20] were 4.17% and -2.71%, respectively.
For `COc1cccc(/C=N/Nc2ncnc3c2cnn3-c2cccc(OC)c2)c1`, the inhibition came to 0.04% in assay [1]; 4.1% in [2]; 4.79% in assay [3]; 5.3% in [4]; 4.37% in assay [5]; 0.36% in assay [6]. For the same compound, the inhibition amounted to 3.79% in assay [7]; 1.06% in assay [8]; 3.32% in assay [9]; 1.54% in [10]; 4.58% in assay [11]; 2.99% in assay [12]. In addition, the inhibition in [13] was 5.56%; in assay [14], 1.57%; in assay [15], 2.15%; in assay [16], 3.48%; in [17], 2.61%; in assay [18], -3.27%. Also, the inhibition in [19] came to 9.42%; in [20] it was 2.87%.
On to `CCS(=O)(=O)c1ccc(OC)c(Nc2ncc(-c3cccc(-c4ccccc4F)c3)o2)c1`, for which the inhibition in assay [1] is 1.23%; in assay [2], 2.94%; in [3], 12.7%; in assay [4] it was 3.06%; in assay [5], 19%; in assay [6] it was 14.1%. Further, the inhibition in assay [7] was determined as 61.8%; in [8] it was 1.02%; in assay [9] it was 7.85%; in assay [10], 6.39%; in [11], 26%; in assay [12] it was 7.74%. Also, the inhibition in [13] worked out at 39.2%; in [14], 7.3%; in [15], 39.5%; in assay [16], 5.11%; in assay [17], 31.2%; in assay [18], 1.51%. In addition, the inhibition in [19] was found to be 3.52%; in assay [20], 0.79%.
`Cc1nnc(-c2ccc(C)c(-c3ccc(C(=O)NCc4ccc(Cl)cc4)cc3)c2)o1`: the inhibition was -1% in assay [1]; 0.01% in [2]; 0.03% in assay [3]; 4.45% in assay [4]; 6.89% in assay [5]; 0.68% in assay [6]. Further, the inhibition in assay [7] was found to be 5.31%; in [8] it was 0.65%; in assay [9] it was 0.3%; in [10] it was 2.65%; in assay [11], 3.12%; in assay [12] it was 3.47%. The inhibition in [13] is 1.5%; in assay [14], 2.79%; in assay [15], 1.36%; in assay [16], -0.45%; in assay [17], -1.48%; in [18] it was -6.26%. Moreover, the inhibition was -0.17% in [19] and -1.43% in [20].
